Test results from the supplement of paper PMC10849652.
Targets with a hit are over-represented here; the source holds about 7,900 in all. About 0.6% of all pairs of compound and target were hits.

Compound: O=C1NC(=O)C(c2cnc3ccccn23)=C1c1cn2c3c(cc(F)cc13)CN(C(=O)N1CCCCC1)CC2
Assay: log2 fold change, soluble protein after heating vs DMSO (PISA); higher = thermal stabilisation; K562 cells, 10 uM, 30 min; active = over 0.2 and 3.5 SD of the protein, either way, in both replicates (recomputed)
Outline: (§1)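 Soluble protein was defined as the supernatant after 21,000xg for 90 min. It came from K562 cells at 2×10^6 cells/mL given 10 μM compound for 30 min, heated in aliquots for 3 min across 48°C-58°C, pooled, and extracted in PBS with 0.5% NP-40 at 4°C, and was quantified by TMTpro 16plex LC-MS/MS with equalised channel sums. Thermal stability against control samples, from duplicates, is reported as log2 fold change.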

UniProt Q7Z4Q2, sequence (Q7Z4Q2 whole entry, looked up): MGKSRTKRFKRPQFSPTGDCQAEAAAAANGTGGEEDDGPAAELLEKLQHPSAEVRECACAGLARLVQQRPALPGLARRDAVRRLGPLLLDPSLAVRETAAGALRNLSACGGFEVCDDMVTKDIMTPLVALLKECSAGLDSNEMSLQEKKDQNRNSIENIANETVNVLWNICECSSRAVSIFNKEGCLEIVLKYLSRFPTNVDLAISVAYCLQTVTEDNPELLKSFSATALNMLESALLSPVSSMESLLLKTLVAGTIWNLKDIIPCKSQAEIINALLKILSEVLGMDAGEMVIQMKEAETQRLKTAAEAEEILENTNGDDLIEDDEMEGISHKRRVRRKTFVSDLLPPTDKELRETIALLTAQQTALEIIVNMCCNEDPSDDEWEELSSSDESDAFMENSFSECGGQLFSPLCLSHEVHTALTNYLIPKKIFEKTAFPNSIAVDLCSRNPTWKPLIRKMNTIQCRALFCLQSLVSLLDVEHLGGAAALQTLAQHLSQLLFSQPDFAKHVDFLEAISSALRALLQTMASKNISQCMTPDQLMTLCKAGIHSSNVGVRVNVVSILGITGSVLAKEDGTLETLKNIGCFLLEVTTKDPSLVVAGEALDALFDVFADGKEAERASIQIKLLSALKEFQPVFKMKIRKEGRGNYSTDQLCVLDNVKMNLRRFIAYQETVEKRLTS
UniProt O76003, sequence (O76003 whole entry, looked up): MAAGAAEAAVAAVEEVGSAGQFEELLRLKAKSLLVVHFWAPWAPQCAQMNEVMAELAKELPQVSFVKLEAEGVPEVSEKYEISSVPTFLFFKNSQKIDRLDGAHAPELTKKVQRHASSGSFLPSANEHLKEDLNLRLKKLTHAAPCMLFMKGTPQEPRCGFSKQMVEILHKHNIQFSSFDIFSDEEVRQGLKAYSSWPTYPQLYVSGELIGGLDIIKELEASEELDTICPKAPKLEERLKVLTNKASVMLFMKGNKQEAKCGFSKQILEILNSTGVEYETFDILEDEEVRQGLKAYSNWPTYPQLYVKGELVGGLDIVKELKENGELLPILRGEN
UniProt Q53R41, sequence (Q53R41 whole entry, looked up): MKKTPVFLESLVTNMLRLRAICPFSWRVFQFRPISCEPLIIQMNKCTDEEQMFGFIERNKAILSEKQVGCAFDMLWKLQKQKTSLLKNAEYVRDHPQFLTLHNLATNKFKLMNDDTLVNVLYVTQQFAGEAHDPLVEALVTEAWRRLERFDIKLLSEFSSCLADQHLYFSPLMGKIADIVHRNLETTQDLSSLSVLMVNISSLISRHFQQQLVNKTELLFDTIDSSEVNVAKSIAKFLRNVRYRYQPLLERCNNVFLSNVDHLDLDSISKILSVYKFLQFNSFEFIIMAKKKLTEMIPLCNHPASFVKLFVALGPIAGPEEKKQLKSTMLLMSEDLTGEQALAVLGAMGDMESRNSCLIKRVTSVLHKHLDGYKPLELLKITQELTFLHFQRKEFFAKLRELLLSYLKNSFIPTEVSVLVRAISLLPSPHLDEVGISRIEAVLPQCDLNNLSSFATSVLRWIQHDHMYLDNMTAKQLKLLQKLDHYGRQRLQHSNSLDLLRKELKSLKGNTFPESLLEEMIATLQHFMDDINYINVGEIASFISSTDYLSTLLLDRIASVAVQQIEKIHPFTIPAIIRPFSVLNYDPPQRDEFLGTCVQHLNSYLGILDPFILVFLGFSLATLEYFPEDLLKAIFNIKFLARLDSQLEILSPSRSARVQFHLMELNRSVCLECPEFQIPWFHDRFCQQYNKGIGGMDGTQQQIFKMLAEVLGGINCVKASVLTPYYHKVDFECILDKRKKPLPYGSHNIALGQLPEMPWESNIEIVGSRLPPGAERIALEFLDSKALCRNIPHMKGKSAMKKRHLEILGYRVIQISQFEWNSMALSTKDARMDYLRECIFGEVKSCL
UniProt Q13907, sequence (Q13907 whole entry, looked up): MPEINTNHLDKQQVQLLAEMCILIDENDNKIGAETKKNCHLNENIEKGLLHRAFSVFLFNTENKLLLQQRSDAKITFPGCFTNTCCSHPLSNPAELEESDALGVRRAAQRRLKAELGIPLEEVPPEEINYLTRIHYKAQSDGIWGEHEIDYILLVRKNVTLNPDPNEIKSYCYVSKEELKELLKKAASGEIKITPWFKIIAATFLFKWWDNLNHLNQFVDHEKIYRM
UniProt P60520, sequence (P60520 whole entry, looked up): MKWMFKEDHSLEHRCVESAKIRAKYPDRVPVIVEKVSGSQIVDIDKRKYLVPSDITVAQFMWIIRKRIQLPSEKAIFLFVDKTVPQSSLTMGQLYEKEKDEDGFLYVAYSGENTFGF
UniProt P52657, sequence (P52657 whole entry, looked up): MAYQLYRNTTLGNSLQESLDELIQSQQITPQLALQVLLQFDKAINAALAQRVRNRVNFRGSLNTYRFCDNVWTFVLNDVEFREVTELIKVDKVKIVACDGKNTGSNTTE
UniProt P48507, sequence (P48507 whole entry, looked up): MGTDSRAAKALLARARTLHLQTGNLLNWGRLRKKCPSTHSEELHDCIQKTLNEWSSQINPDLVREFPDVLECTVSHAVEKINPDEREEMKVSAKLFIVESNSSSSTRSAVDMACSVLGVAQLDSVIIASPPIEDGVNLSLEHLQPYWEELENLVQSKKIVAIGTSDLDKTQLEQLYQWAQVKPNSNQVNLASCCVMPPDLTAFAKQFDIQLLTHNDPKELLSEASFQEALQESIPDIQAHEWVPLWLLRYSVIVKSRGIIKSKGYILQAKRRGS
UniProt O00458, sequence (O00458 whole entry, looked up): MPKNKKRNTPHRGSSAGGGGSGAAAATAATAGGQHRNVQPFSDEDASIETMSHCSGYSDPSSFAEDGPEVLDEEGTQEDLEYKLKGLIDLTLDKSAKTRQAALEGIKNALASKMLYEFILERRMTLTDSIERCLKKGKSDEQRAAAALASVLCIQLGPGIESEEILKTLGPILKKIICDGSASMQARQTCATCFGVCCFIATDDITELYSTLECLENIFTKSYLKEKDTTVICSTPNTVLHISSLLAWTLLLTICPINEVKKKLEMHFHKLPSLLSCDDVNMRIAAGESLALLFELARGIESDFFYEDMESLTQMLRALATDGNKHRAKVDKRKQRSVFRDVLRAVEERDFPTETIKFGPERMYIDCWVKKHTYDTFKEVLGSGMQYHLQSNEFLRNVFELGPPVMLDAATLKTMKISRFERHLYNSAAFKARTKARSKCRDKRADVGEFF
UniProt O43824, sequence (O43824 whole entry, looked up): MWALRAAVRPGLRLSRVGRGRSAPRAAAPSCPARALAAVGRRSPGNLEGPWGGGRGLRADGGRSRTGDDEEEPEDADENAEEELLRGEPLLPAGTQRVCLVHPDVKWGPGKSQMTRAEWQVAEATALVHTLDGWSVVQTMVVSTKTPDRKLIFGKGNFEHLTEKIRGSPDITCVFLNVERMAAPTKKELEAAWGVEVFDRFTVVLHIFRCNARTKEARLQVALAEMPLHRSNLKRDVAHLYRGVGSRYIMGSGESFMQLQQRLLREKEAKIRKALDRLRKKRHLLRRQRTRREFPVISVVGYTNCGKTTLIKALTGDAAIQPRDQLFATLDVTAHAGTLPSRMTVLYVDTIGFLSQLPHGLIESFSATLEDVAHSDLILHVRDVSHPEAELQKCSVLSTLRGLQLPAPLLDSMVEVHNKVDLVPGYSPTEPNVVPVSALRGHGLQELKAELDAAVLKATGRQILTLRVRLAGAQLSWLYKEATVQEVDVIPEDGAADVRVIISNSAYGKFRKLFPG
UniProt P09211, sequence (P09211 whole entry, looked up): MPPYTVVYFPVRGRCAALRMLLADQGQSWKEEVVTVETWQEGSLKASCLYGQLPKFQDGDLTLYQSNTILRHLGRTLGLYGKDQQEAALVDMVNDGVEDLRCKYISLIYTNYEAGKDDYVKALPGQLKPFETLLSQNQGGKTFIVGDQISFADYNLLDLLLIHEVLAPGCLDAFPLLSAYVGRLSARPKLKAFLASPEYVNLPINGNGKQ
UniProt Q13547, sequence (Q13547 whole entry, looked up): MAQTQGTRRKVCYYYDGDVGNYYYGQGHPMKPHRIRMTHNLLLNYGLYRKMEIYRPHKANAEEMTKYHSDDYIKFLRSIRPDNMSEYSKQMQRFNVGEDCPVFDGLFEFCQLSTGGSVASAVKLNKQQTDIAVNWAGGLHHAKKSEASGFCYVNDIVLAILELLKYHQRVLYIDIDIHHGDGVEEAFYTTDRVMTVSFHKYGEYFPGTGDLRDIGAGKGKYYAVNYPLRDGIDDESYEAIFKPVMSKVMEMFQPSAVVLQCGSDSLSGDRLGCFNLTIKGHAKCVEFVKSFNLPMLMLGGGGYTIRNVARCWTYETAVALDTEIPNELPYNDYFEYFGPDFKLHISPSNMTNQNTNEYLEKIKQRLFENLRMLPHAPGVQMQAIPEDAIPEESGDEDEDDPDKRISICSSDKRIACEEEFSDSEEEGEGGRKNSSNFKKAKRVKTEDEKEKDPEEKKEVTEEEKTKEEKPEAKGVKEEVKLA
UniProt Q70Z53, sequence (Q70Z53 whole entry, looked up): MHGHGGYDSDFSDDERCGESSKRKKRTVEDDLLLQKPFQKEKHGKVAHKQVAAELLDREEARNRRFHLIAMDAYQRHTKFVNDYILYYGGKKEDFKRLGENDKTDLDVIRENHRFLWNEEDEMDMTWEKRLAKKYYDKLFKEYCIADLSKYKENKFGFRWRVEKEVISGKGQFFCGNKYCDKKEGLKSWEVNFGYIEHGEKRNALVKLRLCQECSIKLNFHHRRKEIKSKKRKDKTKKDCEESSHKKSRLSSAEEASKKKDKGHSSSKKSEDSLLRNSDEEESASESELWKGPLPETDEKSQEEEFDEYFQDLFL
UniProt P30711, sequence (P30711 whole entry, looked up): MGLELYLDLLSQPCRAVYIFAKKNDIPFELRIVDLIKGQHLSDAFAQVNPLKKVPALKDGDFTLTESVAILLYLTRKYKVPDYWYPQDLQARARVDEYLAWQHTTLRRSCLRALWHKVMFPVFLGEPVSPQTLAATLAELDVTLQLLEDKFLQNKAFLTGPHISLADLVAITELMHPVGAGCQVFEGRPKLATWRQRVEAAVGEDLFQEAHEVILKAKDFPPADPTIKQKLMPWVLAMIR

log2 fold change, inactive:
FAT1 (UniProt Q14517) -0.051
GLRX3 (UniProt O76003) -0.094
IFRD1 (UniProt O00458) 0.022
IDI1 isoform 2 (UniProt Q13907) -0.066
HEATR3 (UniProt Q7Z4Q2) -0.051
GABARAPL2 (UniProt P60520) -0.048
GTPBP6 (UniProt O43824) 0.086
GCLM (UniProt P48507) -0.022
GTF2A2 (UniProt P52657) -0.014
FASTKD1 (UniProt Q53R41) -0.12

Compound: c1cc(OCCN2CCCCC2)cc(-c2n[nH]c3ccc(-c4nnc[nH]4)cc23)c1
Assay: as above
Outline: as §1

log2 fold change, inactive:
GABPA (UniProt Q06546) 0.008
FRA10AC1 isoform 3 (UniProt Q70Z53) -0.232
GINS2 (UniProt Q9Y248) -0.026
GNAS (UniProt Q5JWF2) -0.045
GYS1 (UniProt P13807) -0.301
HEXB (UniProt P07686) -0.003
HDAC1 (UniProt Q13547) 0.003
FKBP4 (UniProt Q02790) -0.029
GATD1 (UniProt Q8NB37) -0.031
GSTT1 (UniProt P30711) -0.012
HDAC10 (UniProt Q969S8) -0.09
HDAC2 (UniProt Q92769) -0.041
FKBP3 (UniProt Q00688) 0.054
HDAC7 isoform 5 (UniProt Q8WUI4) -0.163
FBXO9 (UniProt Q9UK97) 0.054
GNL3 (UniProt Q9BVP2) 0.041
GIGYF2 (UniProt Q6Y7W6) -0.065
GSTP1 (UniProt P09211) -0.013
GNL1 (UniProt P36915) -0.011
GTF3A (UniProt Q92664) -0.072
GEMIN2 (UniProt O14893) 0.073
FUT8 (UniProt Q9BYC5) 0.027
GLCCI1 (UniProt Q86VQ1) -0.088
GLRX3 (UniProt O76003) -0.024
IFRD1 (UniProt O00458) -0.016
IDI1 isoform 2 (UniProt Q13907) 0.035
HEATR3 (UniProt Q7Z4Q2) 0.047
GABARAPL2 (UniProt P60520) 0.015
GTPBP6 (UniProt O43824) -0.011
GCLM (UniProt P48507) -0.004
GTF2A2 (UniProt P52657) 0
FASTKD1 (UniProt Q53R41) 0.046
